# Test results: PubChem BioAssay AID720649 (The Scripps Research Institute Molecular Screening Center, 2013)
# This is one part of the list. Activity calls are given as the source filed them. No rule for the calls is given here.
# Experiment: TO-PRO-1 dye complex inhibitors on d(CAG) DNA, dose response, counter-screen, biochemical, fluorescence, late stage (AID 720649)
# Conditions: d(CAG) DNA duplex TO-PRO-1 dye displacement
smiles,measurement,value
O=C1CC(=O)N(Cc2ccccc2)C(=O)N1CCCCCCN1C(=O)CC(=O)N(Cc2ccccc2)C1=O,IC50,6.7 µM (active)
